Our source for the outcome, Potency and cell viability, % of control (lower = more cytotoxic) values is PubChem BioAssay (NCATS).

Inconclusive results are not listed. For some assays here: Entries with a potency or affinity are not part of this list. Activity calls are given as the source filed them.

For assay [1] the following is noted: Ebola virus entry assay, green channel fluorescence.
The conditions of assay [2]: Ebola virus entry assay, blue channel fluorescence.
The conditions of assay [3]: Ebola virus entry assay, reporter ratio channel; AC50: Channel type: primary unless noted; outcome: Channel type: primary unless noted.
The conditions of assay [4]: Ebola virus entry assay, blue channel (ratio component).
For assay [5] the following is noted: Ebola virus entry cell assay, ratio channel.
The conditions of assay [6]: Ebola virus entry reporter assay, green channel fluorescence. (Reporter assays use an easily measured gene product as a stand-in for the process of interest.)
A short description of assay [7]: Immunotoxin (HA22) sensitization/mitigation study. Vehicle arm (PBS) (AID 1159510). Further: potency means the concentration at half of the fitted maximal effect. The settings on record: cancer cells viability with PBS vehicle (HA22 study); series mostly up to 46.1 µM.
The nature of assay [8]: Immunotoxin (SS1P) sensitization/mitigation study. Vehicle arm (DMEM) (AID 1159513). Further: potency means the concentration at half of the fitted maximal effect. The settings on record: cell viability with vehicle (DMEM); series mostly up to 46.1 µM.
Assay [9] in a line: High-throughput drug toxicity screening in the BPDCN cell line Gen2.2 (AID 1224824).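 Further: cells exposed to compounds for 48 h before reading.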 The settings on record: Gen2.2 BPDCN cells; at 45.8 µM (top of the series). Put shortly: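 Gen2.2 cells (500/well) in phenol red-free RPMI with 10% FBS were exposed to compounds for 48 h at 37 °C, 5% CO2. Viability was read by CellTiter-Glo luminescence and normalized to DMSO (100%) and 9.2 uM bortezomib (0%).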

Assay [10] is described as follows: qHTS assay for measurement of the activity of small molecule inhibitors on Zika virus induced Caspase-3 activity in human astrocytoma cells (AID 1224859; active means well fitted curve in the direction sought with a large enough effect; an effect the other way counts as inactive or inconclusive;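 further: plate controls were ZIKV-infected untreated cells for no effect and uninfected cells for full effect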). The settings on record: SNB-19 ZIKV-induced caspase-3/7, luminescence, 6 h; series mostly up to 45.7 µM. Put shortly:
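Percent inhibition of virus-induced caspase-3/7 signal is calculated against uninfected and ZIKV-infected control cells. Cells are SNB-19, infected at 2 FFU/cell for 6 h after 1 h compound exposure.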
A general note: In qHTS, concentration-response curves come from the screen itself.

Assay [11] is described as follows: qHTS Screen of the MIPE 4.0 Collection Against Ewings Sarcoma (TC71) (AID 1259253; active means well fitted curve in the direction sought with a large enough effect; an effect the other way counts as inactive or inconclusive; further: potency means the concentration at half of the fitted maximal effect; nearly all actives have a fitted effect of over 40% in size). The settings on record: TC71 Ewing sarcoma viability, CellTiter-Glo, 48 h; series mostly up to 45.8 µM. Put shortly:
(§1)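 Log-phase cells in RPMI with 5% FBS attached for 4 h, then received compounds as a titration for 48 h at 37C, 5% CO2. Viability was read by CellTiter-Glo luminescence and normalized to DMSO and no-cell wells.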

Assay [12] can be described thus: qHTS Screen of the MIPE 4.0 Collection Against Ewings Sarcoma (EW8) (AID 1259255; active means well fitted curve in the direction sought with a large enough effect; an effect the other way counts as inactive or inconclusive; further: potency means the concentration at half of the fitted maximal effect; nearly all actives have a fitted effect of over 35% in size). The settings on record: EW8 Ewing sarcoma viability, CellTiter-Glo, 48 h; series mostly up to 45.8 µM. Put shortly: as §1
The nature of assay [13]: qHTS assay to identify small molecule inhibitors of chordoma cells - UCH-1 (AID 1259355; active means well fitted curve in the direction sought with a large enough effect; an effect the other way counts as inactive or inconclusive; further: on the % scale 0 is the no-effect control and ±100 the full control effect; nearly all actives have a fitted effect of over 55% in size). The settings on record: UCH-1 chordoma viability, CellTiter-Glo, 48 h, combination; series mostly up to 46.1 µM. Put shortly:
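Cells (800/well) were seeded and left overnight at 37 C, 5% CO2, then treated with drugs at 15 concentrations plus a combination mix of auranofin, camptothecin, doxorubicin, rubitecan and topotecan. Viability after 48hr was read by CellTiter-Glo luminescence.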

Assay [14] is described as follows: qHTS assay to identify small molecule inhibitors of chordoma cells - UCH-2 (AID 1259356; active means well fitted curve in the direction sought with a large enough effect; an effect the other way counts as inactive or inconclusive; further: on the % scale 0 is the no-effect control and ±100 the full control effect). The settings on record: UCH-2 chordoma viability, CellTiter-Glo ATP luminescence, 48 h; series mostly up to 46.1 µM.

For `CCN1CCN(C(=O)N[C@@H](C(=O)N[C@@H]2C(=O)N3C(C(=O)O)=C(CSc4nnnn4C)CS[C@H]23)c2ccc(O)cc2)C(=O)C1=O`, the call in assay [1], in [2], in assay [3], in assay [4] and in assay [5] was inactive.

Consider `COc1ccc2nc(S(=O)Cc3ncc(C)c(OC)c3C)[nH]c2c1` (stereo unspecified), for which the result in [1], in assay [2], in assay [3], in [4], in [6] and in assay [5] was inactive. The Potency result in [7] and in assay [8] was “inactive” each time.

As to `CO/N=C1\CN(c2nc3c(cc2F)c(=O)c(C(=O)O)cn3C2CC2)CC1CN` (stereo unspecified), the molecule was called inactive in assay [1], in assay [2], in assay [3], in [4] and in [5].

Consider `N[C@@H](Cc1ccc(N(CCCl)CCCl)cc1)C(=O)O`, for which the result in assay [1], in [2], in assay [3], in assay [4], in assay [6] and in assay [5] was inactive. Further, in [10], the molecule was classed as inactive. In addition, in [9], the cell viability, % of control (lower = more cytotoxic) stood at 5.36%. Also, the results for the Potency in [11] and in [12] were 9.35 µM (active) and 3.32 µM (active), respectively.

`C=C1CC[C@@]2(O)[C@H]3Cc4ccc(O)c5c4[C@@]2(CCN3CC2CC2)[C@H]1O5`: the molecule was called inactive in [1], in assay [2], in [3], in assay [4], in assay [6] and in [5]. Further, the call in assay [10] was inactive. Besides, the Potency entry in assay [13] and in assay [14] was “inactive” each time.

Turning to `CCCCN1C[C@H](O)[C@@H](O)[C@H](O)[C@H]1CO`, the molecule was called inactive in assay [1], in [2], in assay [3], in assay [4], in assay [6] and in [5].

Turning to `CC(C)(C#N)c1cc(Cn2cncn2)cc(C(C)(C)C#N)c1`, the result in [1], in assay [2], in assay [3], in [4], in assay [6] and in assay [5] was inactive.

`CN(N=O)C(=O)N[C@@H]1[C@@H](O)[C@H](O)[C@@H](CO)O[C@@H]1O`: the result in assay [1], in [2], in assay [3], in assay [4], in assay [6] and in assay [5] was inactive.

For the molecule `Cc1oncc1C(=O)Nc1ccc(C(F)(F)F)cc1`, the molecule was classed as inactive in [1], in assay [2], in assay [3], in assay [4], in assay [6] and in assay [5]. In assay [7], the Potency is 20.9 µM (active).

As for `COc1ccccc1Oc1c(NS(=O)(=O)c2ccc(C(C)(C)C)cc2)nc(-c2ncccn2)nc1OCCO`, the result in assay [1], in assay [2], in assay [3], in assay [4] and in assay [5] was inactive.

In the case of `C[C@H]1[C@H](NC(=O)/C(=N/OC(C)(C)C(=O)O)c2csc(N)n2)C(=O)N1S(=O)(=O)O` (stereo in doubt), the outcome in assay [1], in assay [2], in assay [3], in assay [4], in [6] and in [5] was inactive.

For the molecule `CCCN[C@H]1CCc2nc(N)sc2C1`, the outcome in [1], in assay [2], in [3], in [4] and in assay [5] was inactive.

Consider `Oc1cn2c(n1)Nc1ccc(Cl)c(Cl)c1C2`, for which the result in assay [1], in assay [2], in assay [3], in assay [4], in [6] and in assay [5] was inactive. The Potency in assay [8] was 0.0066 µM (active).

As to `C[C@@H](c1ncncc1F)C(O)(Cn1cncn1)c1ccc(F)cc1F` (stereo partly specified), the call in [1], in assay [2], in [3], in assay [4] and in assay [5] was inactive.

Consider `Cc1[nH]c(=O)c(C#N)cc1-c1ccncc1`, for which the molecule was classed as inactive in assay [1], in [2], in assay [3], in assay [4], in assay [6] and in assay [5].

As to `CC1OC(C)OC(C)O1` (stereo unspecified), the molecule was classed as inactive in [1], in [2], in assay [3], in [4], in [6] and in assay [5]. Further, the outcome in assay [10] was inactive. The Potency entry in [13] and in [14] was “inactive” throughout.

As for `Nc1nc2c(ncn2COC(CO)CO)c(=O)[nH]1`, the molecule was classed as inactive in [1], in assay [2], in assay [3], in assay [4] and in [5].

`Cc1ccc(C(=O)c2cc(O)c(O)c([N+](=O)[O-])c2)cc1`: the molecule was called inactive in assay [1], in [2], in [3], in [4] and in assay [5].

For the molecule `Nc1[nH]c(=O)ncc1F`, the outcome in [1], in assay [2], in assay [3], in [4], in assay [6] and in assay [5] was inactive.

With `N[C@@H](Cc1cc(I)c(Oc2cc(I)c(O)c(I)c2)c(I)c1)C(=O)O`, the molecule was classed as inactive in [1], in assay [2], in assay [3], in [4] and in [5].

For the molecule `COC(=O)N[C@H](C(=O)N[C@@H](Cc1ccccc1)[C@@H](O)CN(Cc1ccc(-c2ccccn2)cc1)NC(=O)[C@@H](NC(=O)OC)C(C)(C)C)C(C)(C)C`, the molecule was classed as inactive in [1], in assay [2], in assay [3], in assay [4] and in assay [5].

With `CC1(C)O[C@@H]2[C@@H](CO[C@@]3(COS(N)(=O)=O)OC(C)(C)O[C@@H]23)O1`, the call in assay [1], in [2], in [3], in assay [4] and in assay [5] was inactive.

For the molecule `CN(CCOc1ccc(NS(C)(=O)=O)cc1)CCc1ccc(NS(C)(=O)=O)cc1`, the molecule was classed as inactive in [1], in assay [2], in assay [3], in assay [4] and in [5].

In the case of `CC(C(=O)O)c1cccc(C(=O)c2ccccc2)c1` (stereo unspecified), the molecule was called inactive in assay [1], in [2], in assay [3], in assay [4] and in assay [5].

Consider `COc1ccc(-c2cc(=S)ss2)cc1`, for which the call in [1], in assay [2], in assay [3], in assay [4] and in assay [5] was inactive.

Regarding `CC1(C)S[C@@H]2[C@H](NC(=O)C(C(=O)O)c3ccccc3)C(=O)N2[C@H]1C(=O)O` (stereo partly specified), the molecule was classed as inactive in [1], in assay [2], in assay [3], in assay [4] and in assay [5].

As to `C=C(c1ccc(C(=O)O)cc1)c1cc2c(cc1C)C(C)(C)CCC2(C)C`, the molecule was called inactive in [1], in assay [2], in assay [3], in assay [4] and in assay [5].
